The source of these data is PubChem BioAssay.

The target of this assay is Follistatin-related protein 3 (Homo sapiens) (UniProt O95633). The assay can be described thus: FSTL3 binders on small-molecule microarrays, primary screen, biochemical, small-molecule microarray, 635 nm fluorescence (AID 1105).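 Note: score merges emission near 667 nm and signal to noise per printed spot across three slides.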 The settings on record: FSTL3 binding, higher = more signal.
Follistatin-related protein 3 (Homo sapiens), sequence (O95633 whole entry, looked up): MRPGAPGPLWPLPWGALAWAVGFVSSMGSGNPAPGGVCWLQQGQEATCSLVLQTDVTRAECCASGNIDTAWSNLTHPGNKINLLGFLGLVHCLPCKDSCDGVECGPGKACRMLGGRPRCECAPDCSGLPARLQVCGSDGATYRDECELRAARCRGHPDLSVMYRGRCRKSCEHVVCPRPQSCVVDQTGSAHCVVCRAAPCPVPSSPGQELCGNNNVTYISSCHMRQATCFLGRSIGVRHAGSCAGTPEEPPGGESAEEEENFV
As to `COc1cc2c(cc1O)C(C)N(Cc1ccc([N+](=O)[O-])o1)CC2` (stereo not given), the composite z-score amounted to 0.574.

Regarding `COCCOC(=O)N1C(=O)[C@@]2(c3cc(C#Cc4ccc(OC)cc4)ccc31)[C@H](c1ccc(O)cc1)N1[C@H](c3ccccc3)[C@H](c3ccccc3)OC(=O)[C@H]1[C@@H]2C(=O)N1CCCCCCC1`, the composite z-score was found to be 0.859.

Regarding `COc1ccc([Si](C)(C)[C@@H]2[C@@H](CC(=O)N(CCO)Cc3ccccc3)O[C@]3(C(=O)N(Cc4cccc(N5C(=O)c6cccc7cccc5c67)c4)c4ccccc43)[C@H]2C)cc1`, the composite z-score was 1.4.

The compound `Cc1ccc(S[C@]2(C(=O)O)CC(=O)N(Cc3ccccc3Cl)[C@@H]2c2ccc(CO)cc2I)cc1` yielded a composite z-score of 0.653.

`COC(=O)C1=CC(CCCO)=CC(C2CC2)N(C)C=C1C(=O)OC` (stereo not given) yielded a composite z-score of 0.481.

In turn, `COCCOC(=O)N1C(=O)[C@@]2(c3cc(C#CCC(C(=O)OC)C(=O)OC)ccc31)[C@H](C(=O)N1CCc3cc(OC)c(OC)cc3C1)[C@H]1C(=O)O[C@H](c3ccccc3)[C@H](c3ccccc3)N1[C@@H]2c1ccc(OCCO)cc1` registered a composite z-score of 1.3.

Consider `COc1ccc([Si](C)(C)[C@H]2[C@H](CCO)O[C@@]3(C(=O)N(Cc4cccc(N5C(=O)COc6ccccc65)c4)c4ccccc43)[C@@H]2C)cc1`, for which the composite z-score amounted to 0.0253.

For `CN(C)CCCNC(=O)[C@@]1(C)c2ccccc2C(=O)N(Cc2ccccc2)[C@H]1c1ccc(CO)cc1`, the composite z-score was -0.456.

`COC(=O)c1c2oc(c1C(=O)OC)C(=O)N(Cc1ccccc1)Cc1cn(nn1)C[C@H](Cc1ccccc1)NC(=O)N[C@H](CO)CC2` had a composite z-score of 0.111.

As to `[N-]=[N+]=NCc1ccccc1[C@H]1OC(c2ccc(OCCCO)cc2)=N[C@@]1(CCS(=O)(=O)c1ccccc1)C(=O)N1CCCCC1`, the composite z-score was 0.909.

In turn, `O=C(CS)NCCCCCNC(=O)[C@@H]1C[C@@H]2C(=O)N3CCC[C@H]3C(=O)N2[C@@H]1c1cccc(OCCO)c1` yielded a composite z-score of -0.596.

`COCCOC(=O)N1C(=O)[C@@]2(c3cc(C#CCCO)ccc31)[C@H](C(=O)Nc1nc3ccccc3s1)[C@H]1C(=O)O[C@H](c3ccccc3)[C@H](c3ccccc3)N1[C@@H]2c1ccccc1OCCO` returned a composite z-score of 1.11.

In turn, `C[C@@H]1NC(=O)[C@@]23C(=O)N[C@@H](Cc4ccccc4)C2[C@H](C)[C@@]2(C)O[C@H]2C3/C=C/C/C=C\CNC(=O)[C@@H]2CCCN2C1=O` (stereo not given in full) had a composite z-score of -0.165.

Compound `CCC[C@@H]1C[C@@]1(CCC)[C@@H](NC(=O)OCc1ccccc1)c1ccc(-c2ccccc2)cc1` came in with a composite z-score of -0.644.

In the case of `CC[C@H]1C2=C3C(CC[C@H]4C(OCc5ccc(F)cc5C(F)(F)F)OC[C@](C)([C@@H]34)N(C(=O)OC(C)(C)C)C2)C(COC)C1COC` (stereo not given in full), the composite z-score is 0.269.

`CC(C)(C)OC(=O)CC[C@@]1(C(=O)NCc2ccccc2)N=C(c2ccc(OCCCO)cc2)O[C@@H]1c1ccccc1N=[N+]=[N-]` yielded a composite z-score of 1.26.

For the compound `CCC(CC)C(O)C1C=CC2C(=O)N(c3ccccc3)C(=O)C2N1Nc1ccc(C(C)C)cc1` (stereo not given), the composite z-score turned out to be 0.932.

The compound `C[C@H]1NC(=O)[C@@]23C(=O)N[C@@H](Cc4ccccc4)C2[C@H](C)[C@@]2(C)O[C@H]2C3/C=C/C/C=C\CNC(=O)[C@H](Cc2ccccc2)NC1=O` (stereo not given in full) had a composite z-score of 1.01.

The compound `COCCOC(=O)N1C(=O)[C@@]2(c3cc(C#CC4=CCCCC4)ccc31)[C@H](C(N)=O)[C@H]1C(=O)O[C@H](c3ccccc3)[C@H](c3ccccc3)N1[C@@H]2c1ccccc1OCCO` came in with a composite z-score of 0.733.

As for `CCOC(=O)C[C@H]1[C@H](OC(=O)c2cc3ccccc3oc2=O)[C@@H](NC(=O)c2ccc(-c3ccccc3)cc2)c2cc(OCCCO)ccc2N1C(=O)c1ccc2ccccc2n1`, the composite z-score stood at 1.06.

In turn, `COC(=O)[C@@]1(Cc2ccc(F)cc2)[C@H]2c3cc(C(=O)N(C)C)n(Cc4cc(F)cc5c4OCOC5)c3C[C@H]2CN1C(=O)c1ccccc1` yielded a composite z-score of 0.913.

The compound `COC(=O)[C@@]1(Cc2ccccc2)[C@@H]2C(=CC(=O)[C@H]2CC(=O)C(=O)N(C)C)CN1C(=O)c1ccccc1` displayed a composite z-score of 0.471.

Regarding `CN1C(=O)C2C=CC(C(O)c3ccc(F)cc3)N(Nc3ccccc3)C2C1=O` (stereo not given), the composite z-score was found to be 0.578.

`CCCC[C@@H]1C[C@H]1[C@@H](NC(=O)c1ccccc1)c1ccc(C(F)(F)F)cc1` returned a composite z-score of -0.683.

The compound `COc1ccc([Si](C)(C)[C@H]2[C@H](CCn3cc([C@H](O)c4ccccc4)nn3)O[C@@]3(C(=O)N(Cc4ccc(N5C(=O)c6cccc7cccc5c67)cc4)c4ccccc43)[C@@H]2C)cc1` yielded a composite z-score of -0.617.

Regarding `C[N+](C)(C)CCCC[C@@H]1NC(=O)[C@H]2C[C@@H](C(=O)NCCCCCCN)[C@@H](c3ccc(O)cc3)N2C1=O`, the composite z-score is -0.0878.

Compound `O[C@@H](Cc1ccccc1)[C@@H](/C=C/C1CC1)N(CC#Cc1ccccc1)Cc1cccc(Cl)c1` gave a composite z-score of -1.54.

The compound `CCOC(=O)C[C@H]1[C@H](OC(=O)c2ccccc2-c2ccccc2)[C@@H](NC(=O)c2ccc(-c3ccccc3)cc2)c2cc(OCCCO)ccc2N1C(=O)c1ccc2ccccc2n1` had a composite z-score of 0.749.

With `CN(C)c1ccc(C(O)C2C=CC3C(=O)N(c4ccccc4)C(=O)C3N2Nc2ccc([N+](=O)[O-])cc2)cc1` (stereo not given), the composite z-score worked out at 0.974.

`COC(=O)[C@@]1(Cc2ccc(OC)cc2)[C@H]2c3cc(C(=O)N4CCCC4)n(Cc4c(-c5ccccc5)noc4C)c3C[C@H]2CN1C(=O)c1ccccc1` yielded a composite z-score of 1.2.

In turn, `COc1ccc(-c2nc(-c3ccccc3)c3c(c2C)CO[Si]3(C(C)C)C(C)C)cn1` had a composite z-score of 0.446.

On to `O=C1O[C@@H](c2ccccc2)[C@@H](c2ccccc2)N2[C@@H](c3ccc(O)cc3)[C@]3(C(=O)Nc4ccc(C#CC5=CCCCC5)cc43)[C@@H](C(=O)NC[C@H](O)c3ccccc3)[C@H]12`, for which the composite z-score is 1.42.

For `CO[C@H]1O[C@H](CO)[C@@H](OC(=O)Nc2ccccc2-c2ccccc2)[C@H](OC(=O)Nc2ccc3c(c2)OCO3)[C@H]1OC(=O)Nc1ccc2c(c1)OCO2`, the composite z-score worked out at 1.43.

Consider `COC(=O)[C@@]1(Cc2ccc(F)cc2)[C@H]2c3cc(C(=O)N4CCCC4)n(CCN4CNCC4=O)c3C[C@H]2CN1C(=O)c1ccccc1`, for which the composite z-score amounted to 0.131.

For `CN(C)CCCNC(=O)[C@@H]1c2ccccc2C(=O)N(Cc2ccccc2Cl)[C@H]1c1ccc(CO)cc1`, the composite z-score was -0.89.
